The values that follow come from PubChem BioAssay (Tox21).

Assay [1] in a line: qHTS assay to identify small molecule antagonists of the estrogen receptor alpha (ER-alpha) signaling pathway using the BG1 cell line in the presence of 0.1 nM 17-beta-estradiol - cell viability counter screen (AID 1259241). Also: nearly all actives have a fitted effect of over 40% in size. In short, it runs like this: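 VM7Luc4E2, 4,000 cells/well, phenol red-free medium + 10% charcoal-stripped FBS; 24 hr plating; cpd + 0.1 nM E2 final, 22 hr 37C/5% CO2; CellTiter-Fluor 30 min, fluorescence.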
(In general: qHTS replaces the single test concentration by a dilution series.)

Assay [2] is described as follows: qHTS assay to identify small molecule HDAC inhibitors (AID 1259364). Also: top concentration of the series differs between compounds; nearly all actives have a fitted effect of over 45% in size. In short, it runs like this:
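Homogeneous cell-based luminescent assay of endogenous class I/II HDAC activity; HCT-116 cells, 2 h compound exposure, 30 min HDAC-Glo development at RT.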

Assay [3] is described as follows: qHTS assay to identify small molecule agonists of the sonic hedgehog signaling (Shh) pathway - cell viability counter screen (AID 1259366). Also: nearly all actives have a fitted effect of over 50% in size. Also: potency is read from the fitted curve at half-maximal effect. Put shortly: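 Cytotoxicity counter screen run in the same wells as the Shh reporter assay. NIH/3T3 cells carrying a Gli1 response element–driven luciferase were treated with DMSO-dissolved compounds for 24hr, and live-cell protease activity was measured with CellTiter-Fluor.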

The nature of assay [4]: qHTS assay to identify small molecule antagonists of the sonic hedgehog signaling (Shh) pathway - cell viability counter screen (AID 1259367). Also: nearly all actives have a fitted effect of over 55% in size. Also: potency is read from the fitted curve at half-maximal effect. In short, it runs like this:
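Cells: 3T3 Gli1-Luc, 2,000/well, 4 hr pre-incubation. Compounds in DMSO, then conditioned medium. Incubation 24 hr, 37C, 5% CO2. CellTiter-Fluor at 23 hr, 1 hr, fluorescence.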

Assay [5] is described as follows: qHTS assay to identify small molecule agonists of the sonic hedgehog signaling (Shh) pathway (AID 1259368; calls by dose curve;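 also: NIH/3T3-derived 3T3Gli1-Luc cells carrying a stable Gli1-driven firefly luciferase reporter; series mostly up to about 92 µM; nearly all actives have a fitted effect of over 15% in size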). In short, it runs like this: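 Steps: seed 3T3 Gli1-Luc cells, incubate 4 hr at 37 C, pin-transfer compounds in DMSO alongside a positive control, incubate 24 hr, add luciferase detection reagent, wait 30 min at room temperature, read luminescence.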
Assay [6] has as its target Estrogen receptor (Homo sapiens) (UniProt P03372). Nature of the assay: qHTS assay to identify small molecule antagonists of the estrogen receptor alpha (ER-alpha) signaling pathway using the BG1 cell line in the presence of 0.1 nM 17-beta-estradiol (AID 1259244). Also: nearly all actives have a fitted effect of over 50% in size. Also: potency is read from the fitted curve at half-maximal effect. In short, it runs like this: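 After 5 days in hormone-depleted medium (charcoal-stripped serum, no phenol red), VM7Luc4E2 cells were seeded, incubated 24 h, then co-treated with compound and 0.1 nM (final) estradiol for 22 h before luminescence detection.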

The nature of assay [7]: qHTS assay to identify small molecule HDAC inhibitors - cell viability counter screen (AID 1259365). Also: series mostly up to about 92 µM; nearly all actives have a fitted effect of over 50% in size. In short, it runs like this: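 Luminescence from CellTiter-Glo, developed 30min at room temperature, reports viability of wild-type HCT-116 cells treated 2hr with compounds at 37 C and 5% CO2 after overnight plating.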
Assay [8] is described as follows: qHTS assay to identify small molecule antagonists of the androgen receptor (AR) signaling pathway using the MDA cell line in the presence of 0.5 nM R1881 - cell viability counter screen (AID 1259242). Also: nearly all actives have a fitted effect of over 45% in size. In short, it runs like this: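 Cytotoxicity toward MDA-kb2 cells is measured by CellTiter-Fluor live-cell protease fluorescence after 16 hr compound exposure at 37C in the presence of 0.5 nM R1881 stimulator.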

Assay [9] deals with Androgen receptor (Homo sapiens) (UniProt P10275). Nature of the assay: qHTS assay to identify small molecule antagonists of the androgen receptor (AR) signaling pathway using the MDA cell line in the presence of 0.5 nM R1881 (AID 1259243). Also: nearly all actives have a fitted effect of over 50% in size. In short, it runs like this: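 Steps: seed MDA-kb2 cells, incubate 5 hr at 37C; pin-transfer compounds in DMSO; add R1881 to 0.5 nM final; incubate 16 hr; add ONE-Glo, wait 30 min at room temperature; read luminescence.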

The nature of assay [10]: qHTS assay to identify small molecule phospholipidosis (PLD) inducers (AID 1259344; active = well fitted curve in the direction sought with a large enough effect; an effect the other way counts as inactive or inconclusive; also: potency is read from the fitted curve at half-maximal effect). Put shortly:
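Phospholipidosis is scored by imaging LipidTOX-stained pits in HepG2 cells exposed to compound for 24 h at 37 C; pit counts and integrated intensities per well and per cell serve as outputs.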

Records with an inconclusive call do not appear. Some structures have more than one record in an assay (separate samples or runs), and their calls can disagree. Calls of active or inactive are those of the source. Unless noted, calls follow the shape of the dose curve; as a rule, active = well fitted curve in the direction sought with a large enough effect in the repeat runs; inconclusive = weak or mixed curves; inactive = no such curve, though single readings can be large; an effect the other way counts as inactive or inconclusive.

Sequence of Androgen receptor (Homo sapiens) (P10275 whole entry, looked up): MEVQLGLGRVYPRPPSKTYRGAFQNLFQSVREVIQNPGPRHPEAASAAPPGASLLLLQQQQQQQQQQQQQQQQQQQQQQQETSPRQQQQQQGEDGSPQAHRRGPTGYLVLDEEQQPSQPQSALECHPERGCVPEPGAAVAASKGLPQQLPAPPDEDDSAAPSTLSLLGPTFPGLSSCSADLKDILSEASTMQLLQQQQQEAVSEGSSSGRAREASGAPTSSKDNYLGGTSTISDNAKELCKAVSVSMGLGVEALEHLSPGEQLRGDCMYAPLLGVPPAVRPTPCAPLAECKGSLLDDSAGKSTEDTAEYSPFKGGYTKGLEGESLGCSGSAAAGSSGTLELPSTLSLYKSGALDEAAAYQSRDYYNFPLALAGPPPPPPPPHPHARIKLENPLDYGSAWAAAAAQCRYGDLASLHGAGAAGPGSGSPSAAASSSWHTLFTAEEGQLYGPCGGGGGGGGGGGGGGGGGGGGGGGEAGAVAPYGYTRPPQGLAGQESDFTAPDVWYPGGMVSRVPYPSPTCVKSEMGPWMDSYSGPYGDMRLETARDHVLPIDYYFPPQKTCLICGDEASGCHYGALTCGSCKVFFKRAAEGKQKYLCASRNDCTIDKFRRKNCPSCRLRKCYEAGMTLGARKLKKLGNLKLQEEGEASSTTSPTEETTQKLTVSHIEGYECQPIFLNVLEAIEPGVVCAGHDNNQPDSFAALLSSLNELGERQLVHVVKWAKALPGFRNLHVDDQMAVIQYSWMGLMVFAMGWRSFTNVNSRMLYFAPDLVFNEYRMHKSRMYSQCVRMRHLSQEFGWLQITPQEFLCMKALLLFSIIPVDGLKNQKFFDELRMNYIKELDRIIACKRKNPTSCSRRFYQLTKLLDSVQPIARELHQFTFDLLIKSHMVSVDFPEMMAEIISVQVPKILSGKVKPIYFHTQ
Sequence of Estrogen receptor (Homo sapiens) (P03372 whole entry, looked up): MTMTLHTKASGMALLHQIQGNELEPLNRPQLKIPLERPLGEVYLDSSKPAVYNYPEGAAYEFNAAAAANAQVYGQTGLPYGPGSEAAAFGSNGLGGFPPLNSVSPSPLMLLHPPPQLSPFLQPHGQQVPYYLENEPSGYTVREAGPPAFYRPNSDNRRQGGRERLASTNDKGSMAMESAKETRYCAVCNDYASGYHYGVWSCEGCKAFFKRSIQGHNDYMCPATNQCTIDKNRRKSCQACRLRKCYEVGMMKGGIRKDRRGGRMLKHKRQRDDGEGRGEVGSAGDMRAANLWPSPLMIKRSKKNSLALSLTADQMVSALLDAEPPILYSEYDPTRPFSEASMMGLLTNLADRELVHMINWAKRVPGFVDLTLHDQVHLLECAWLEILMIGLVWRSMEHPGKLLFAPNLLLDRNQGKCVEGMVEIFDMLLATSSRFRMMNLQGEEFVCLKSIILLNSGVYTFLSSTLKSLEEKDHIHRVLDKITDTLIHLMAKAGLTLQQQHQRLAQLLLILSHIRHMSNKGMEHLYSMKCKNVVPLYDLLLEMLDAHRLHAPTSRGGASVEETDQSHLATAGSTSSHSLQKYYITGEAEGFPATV

As for `O=CCc1ccccc1`, the Potency result in assay [1], in assay [2], in assay [3], in assay [4] and in assay [5] was “inactive” each time.

Turning to `c1ccncc1`, the Potency result in assay [1], in [6], in [2], in [3], in assay [4] and in assay [5] was “inactive” in each case. Also, the compound was classed as inactive in [7].

Turning to `C#C[C@]1(O)CC[C@H]2[C@@H]3CCc4cc(OC)ccc4[C@H]3CC[C@@]21C`, the Potency result in assay [1], in assay [6], in [2], in assay [4] and in [5] was “inactive” in each case. Also, in assay [7], the compound was called inactive.

Regarding `CCOCCOCCO`, the Potency entry in assay [8], in [9], in assay [2], in [3], in assay [4] and in assay [5] was “inactive” each time.

Turning to `CC1=CC2C3CC(C=C3C)C2C1` (centres undefined), the Potency entry in assay [1], in assay [6], in assay [2], in assay [3], in [4] and in assay [5] was “inactive” each time.

Consider `COc1ccc(C(=O)CC(=O)c2ccc(C(C)(C)C)cc2)cc1`, for which the Potency result in [1], in assay [8], in [2], in [3], in assay [4] and in assay [5] was “inactive” throughout.

As for `C#C[C@]1(O)CC[C@H]2[C@@H]3CCC4=Cc5oncc5C[C@]4(C)[C@H]3CC[C@@]21C`, the Potency result in assay [1], in assay [2], in assay [4] and in assay [5] was “inactive” throughout. The Potency in assay [6] is 30.6 µM (active). The compound was called inactive in assay [7].

For the compound `Cc1ncc[nH]1`, the Potency result in [1], in assay [2], in [3], in assay [4] and in assay [5] was “inactive” throughout. In addition, the result in assay [7] was inactive.

For `Nc1ccc(Cl)cc1Cl`, the Potency entry in assay [1], in [6], in assay [2], in [3], in [4] and in [5] was “inactive” throughout.

With `CCCCNS(=O)(=O)c1ccccc1`, the Potency entry in [1], in assay [6], in [2], in [3], in [4] and in assay [5] was “inactive” throughout.

`COC(=O)c1ccccc1`: the Potency result in assay [1], in assay [8], in assay [2], in [3], in [4] and in assay [5] was “inactive” throughout.

Take `c1cc(-c2ccncc2)ccn1`: the Potency result in assay [1], in [6], in assay [2], in assay [3], in assay [4] and in assay [5] was “inactive” each time. Also, in assay [7], the call was inactive.

As for `Cc1ccc(C(=O)c2cc(O)c(O)c([N+](=O)[O-])c2)cc1`, the Potency entry in assay [1], in assay [2] and in assay [5] was “inactive” each time. Further, the Potency in assay [4] is 54.5 µM (active) and inactive.

As to `CCCc1c(OCCCCc2nn[nH]n2)ccc(C(C)=O)c1O`, the Potency entry in assay [1], in assay [6], in [10], in assay [2], in assay [3] and in [4] was “inactive” throughout. Also, in [5], the Potency entry is “inactive”.

With `Cc1cccc(C(=O)O)c1`, the Potency entry in assay [8], in [9], in [6], in assay [2] and in [5] was “inactive” each time. In addition, the call in [7] was inactive. In assay [4], the Potency was 3.03 µM (active) and inactive.

On to `CCCCC/C=C/C=C/C=O`, for which the Potency result in assay [1], in [8], in [2], in assay [3], in [4] and in assay [5] was “inactive” in each case.

Consider `c1cc(N(CC2CO2)CC2CO2)ccc1OCC1CO1` (centres undefined), for which the Potency entry in [1], in assay [6], in [2] and in assay [5] was “inactive” throughout. Besides, the call in assay [7] was inactive. The Potency in assay [3] was 61.1 µM (active); in [4], 27.3 µM (active).

As for `O=Cc1ccccc1O`, the Potency result in assay [1], in assay [6], in assay [2], in assay [4] and in assay [5] was “inactive” in each case. Also, the outcome in assay [7] was inactive.

With `CCCC(=O)O`, the Potency result in assay [1], in assay [2], in assay [3], in assay [4] and in assay [5] was “inactive” throughout. In assay [7], the compound was called inactive.

In the case of `O=C(c1ccccc1)c1ccccc1O`, the Potency result in assay [1], in assay [8], in assay [2], in assay [4] and in assay [5] was “inactive” throughout.

Take `COC(C)COC(C)COC(C)CO` (centres undefined): the Potency entry in [8], in assay [9], in assay [6], in [2], in assay [3] and in assay [4] was “inactive” in each case. For the same compound, the Potency entry in assay [5] was “inactive”. Besides, in assay [7], the call was inactive.

For `CCOC(=O)C(C#N)=C(c1ccccc1)c1ccccc1`, the Potency result in [1], in [10], in assay [2], in assay [4] and in assay [5] was “inactive” throughout.

Regarding `CCCCc1oc2ccccc2c1C(=O)c1cc(I)c(OCCN(CC)CC)c(I)c1`, the Potency entry in [1], in assay [6], in [2], in assay [4] and in [5] was “inactive” throughout. For the same compound, the Potency in [3] was 43.6 µM (active).

Turning to `CC(=O)c1ccccn1`, the Potency entry in [1], in [8], in [2], in assay [4] and in assay [5] was “inactive” in each case. In [7], the compound was called inactive.

On to `CCCCC(CC)COP(=O)(OCC(CC)CCCC)OCC(CC)CCCC` (centres undefined), for which the Potency entry in assay [1], in [2], in assay [3], in assay [4] and in assay [5] was “inactive” in each case. In addition, the result in assay [7] was inactive.

Consider `CCC(C)CO` (centres undefined), for which the Potency result in [1], in assay [6], in assay [2], in [4] and in assay [5] was “inactive” in each case.

Consider `Nc1ccc(S(=O)(=O)Nc2cnc3ccccc3n2)cc1`, for which the Potency entry in [1], in [8], in assay [2], in assay [4] and in [5] was “inactive” each time.

As for `CNCCCC12CCC(c3ccccc31)c1ccccc12`, the Potency result in assay [1], in [2] and in assay [5] was “inactive” in each case. The Potency in assay [6] is 61.1 µM (active) and inactive; in [10], 7.94 µM (active); in [3] it was 30.6 µM (active); in [4], 54.5 µM (active) and inactive. Besides, the outcome in [7] was inactive.

With `CC(C)=CCC/C(C)=C\CO`, the Potency result in assay [8], in assay [2], in assay [4] and in assay [5] was “inactive” in each case. Also, the outcome in assay [7] was inactive.

Regarding `Cn1cnc([N+](=O)[O-])c1Sc1ncnc2nc[nH]c12`, the Potency result in assay [6], in [2] and in assay [5] was “inactive” each time. Moreover, the Potency in [4] is 19.2 µM (active).

`CCC(C)c1ccccc1O` (centres undefined): the Potency entry in assay [8], in assay [2], in assay [3], in assay [4] and in assay [5] was “inactive” each time. Besides, the compound was classed as inactive in assay [7].

Consider `O=C1c2cccc(O)c2C(=O)c2c(O)cccc21`, for which the Potency result in assay [8], in [4] and in assay [5] was “inactive” in each case. Moreover, the call in assay [7] was inactive.

Turning to `C=C(C)C1CC=C(C)CC1` (centres undefined), the Potency result in assay [6], in assay [2], in assay [3], in [4] and in assay [5] was “inactive” each time.
